Bioassay records (PubChem)
NadD block = blocks S. aureus nicotinate mononucleotide adenylyltransferase. AID 602399. inhibition, % at 20 µM. 360,000 compounds, 0.78% hits. purified NadD enzyme, colorimetric absorbance read-out; in the data active means inhibition above about 26%
bovine MsrA act = activators of bovine methionine sulfoxide reductase A. purified bovine MsrA, absorbance read-out. activation, % at 10.6 µM. 360,000 compounds, 0.3% hits; in the data active means activation above about 7.5%;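 further: 0% = vehicle and 100% = reference activator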
rCAG binder = binds r(CAG) RNA repeats. r(CAG) RNA repeat, TO-PRO-1 dye displacement fluorescence. inhibition, % at 3 µM. 370,000 compounds, 1.3% hits;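 active means inhibition above the plate cutoff, the mean of all test compounds on that plate plus 3 SD, cut at about 35% in these data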;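 further: 0% = DMSO alone and 100% = 100 µM mitoxantrone as full dye displacement; higher means more dye released from RNA so lower well fluorescence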
MsrA inhibitor = inhibits bovine methionine sulfoxide reductase A; purified bovine MsrA, absorbance read-out; inhibition, % at 15.5 µM; 360,000 compounds, 0.75% hits; in the data active means inhibition above about 4.5%;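 further: 0% = vehicle wells with enzyme and 100% = reference inhibitor wells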
rCAG bind conf = r(CAG) RNA repeat binding, confirmation. shares compounds with rCAG binder. TO-PRO-1 dye displacement fluorescence. inhibition, % at 3 µM. 4,300 compounds, 70% hits. AID 652065;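 active means inhibition above a per-plate cutoff, the mean inhibition of sample wells plus 3 SD, cut at about 35% in these data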;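 further: loss of TO-PRO-1 fluorescence as compound displaces dye from 1x1 AA loop RNA; 0% = DMSO only wells and 100% = 100 µM mitoxantrone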
DNA CAG counter = disrupts DNA CAG TO-PRO-1 complex, flagging rCAG hits; shares compounds with rCAG binder; inhibition, % at 3 µM; d(CAG) DNA oligo TO-PRO-1 dye displacement, fluorescence; 4,300 compounds, 94% hits; AID 652068;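 active means inhibition above its plate's cutoff, the mean test-well inhibition plus 3 SD, cut at about 4.8% in these data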;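 further: 0% = DNA dye mix with DMSO and 100% = 100 µM mitoxantrone; hits displace the dye from DNA and so lower well fluorescence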
dCAG dye DR = DNA CAG dye complex inhibition, dose response counter-screen; shares compounds with rCAG binder; DNA CAG/GTC duplex TO-PRO-1 dye displacement fluorescence; IC50, µM; 250 compounds, 20% hits; AID 686960; in the data active means IC50 below about 10 µM
Active calls of the source: *. Only some compounds are listed: those with a hit (about 2.7% of all), similar ones and a draw of the others.

For O=C(O)c1cc(N/N=C/C(Cl)=C/c2ccccc2)ccc1Cl the results were NadD block -8, bovine MsrA act -10, rCAG binder 57*, MsrA inhibitor 2, rCAG bind conf 45* and DNA CAG counter 18*.
Screening CC(=O)NS(=O)(=O)c1ccc(N=c2ssc3c2-c2ccc(C)cc2NC3(C)C)cc1 returned NadD block 9, bovine MsrA act 2, rCAG binder 61*, MsrA inhibitor 1, rCAG bind conf 52* and DNA CAG counter 21*.
CCOc1cc(/C=C2\SC(=Nc3ccccc3)N(c3ccccc3)C2=O)ccc1OCC(=O)O was read as NadD block 8, bovine MsrA act -5, rCAG binder 65*, MsrA inhibitor 4, rCAG bind conf 71*, DNA CAG counter 30* and dCAG dye DR inactive.
Screening CC1(C)CC(=O)C=C(c2ccc(-c3ccc(S(C)(=O)=O)cc3)cc2)C1=O returned NadD block -1, bovine MsrA act 0, rCAG binder 4 and MsrA inhibitor 0.
`O=C(CN1C(=O)c2cccc3cccc1c23)Nc1ccc(S(=O)(=O)Nc2nccs2)cc1` gave bovine MsrA act 0, rCAG binder 67*, MsrA inhibitor 2, rCAG bind conf 47* and DNA CAG counter 17*.
Screening Fc1ccc(-c2nc3c(Cl)cc(C(F)(F)F)cn3c2Cc2cccc(Cl)c2)cc1 returned NadD block 30, bovine MsrA act -13, rCAG binder 38*, MsrA inhibitor 2, rCAG bind conf 5 and DNA CAG counter 4.6*.
For CCc1cc2c(=O)c(-c3nc4ccccc4n3C)c(C(C)C)oc2c(CN2CCN(C)CC2)c1O the results were NadD block -1, bovine MsrA act -3, rCAG binder -5 and MsrA inhibitor 2.
For O=C(Nc1ccc(Br)cc1)C1CC(O)CN1C(=O)Oc1ccccc1 (stereo unspecified) the results were NadD block -2, bovine MsrA act -12, rCAG binder 2 and MsrA inhibitor 0.
Screening Cc1nc2ccccc2c(=O)n1NC(=O)CCC(=O)O returned NadD block -10, bovine MsrA act -1, rCAG binder -3 and MsrA inhibitor -1.
`Cc1ccc(S(=O)(=O)Nc2c(C)n(C)n(-c3ccccc3)c2=O)cc1C(=O)NCc1ccccc1` gave NadD block 1, bovine MsrA act -2, rCAG binder 8 and MsrA inhibitor 1.
`Cc1sc2nc(SCC(=O)Nc3ccc(Cl)c(C(=O)O)c3)[nH]c(=O)c2c1C` gave NadD block 7, bovine MsrA act -1, rCAG binder 4 and MsrA inhibitor 0.
Screening Cc1ccc(-c2nc3ccc(C)cn3c2Cc2ccccc2C(F)(F)F)cc1 returned NadD block 2, bovine MsrA act 1, rCAG binder 36*, MsrA inhibitor 0, rCAG bind conf 20 and DNA CAG counter 4.
`FC(F)(F)c1ccccc1Cc1c(-c2ccc(Cl)cc2)nc2ccc(Br)cn12` gave NadD block 10, bovine MsrA act -1, rCAG binder 64*, MsrA inhibitor 1, rCAG bind conf 14 and DNA CAG counter 3.
`COc1cccc(NC(=O)Nc2nnc(Cc3ccccc3F)s2)c1` gave NadD block -6, bovine MsrA act -5, rCAG binder 40*, MsrA inhibitor 0, rCAG bind conf 22 and DNA CAG counter 14*.
`O=C(O)C(c1ccccc1)N1C(=O)/C(=C\c2ccc(-c3ccccc3Cl)o2)SC1=S` (stereo unspecified) gave NadD block 22, bovine MsrA act -5, rCAG binder 45*, MsrA inhibitor 0, rCAG bind conf 87* and DNA CAG counter 63*.
For COc1ccc2c(c1)CCCN2C(=O)C1CCCN(S(=O)(=O)c2ccc(C)c(C)c2)C1 (stereo unspecified) the results were rCAG binder 5.
CC1(C(=O)NS(=O)(=O)Cc2ccccc2C(F)(F)F)CCN1C(=O)C/C=C/c1ccccc1 (stereo unspecified) was read as NadD block 4, bovine MsrA act -3, rCAG binder 46*, MsrA inhibitor -1, rCAG bind conf 51*, DNA CAG counter 10* and dCAG dye DR >30.
`CCN1C(=O)C2(C(C(=O)c3ccc(C)o3)=C(O)C(=O)N2CCCN2CCOCC2)c2ccccc21` (stereo unspecified) gave NadD block 2, bovine MsrA act 8, rCAG binder 0 and MsrA inhibitor 1.
CCOC(=O)N1CCc2c(sc(NC(=O)c3ccc(S(=O)(=O)N4CCCC4)cc3)c2C#N)C1 was read as NadD block 15, bovine MsrA act -2, rCAG binder 84*, MsrA inhibitor 1, rCAG bind conf 57* and DNA CAG counter 19*.
Screening CCc1ccc(OC(C)C(=O)Nc2ccc(S(=O)(=O)Nc3nccs3)cc2)cc1 (stereo unspecified) returned NadD block -6, bovine MsrA act -1, rCAG binder 52*, MsrA inhibitor -1, rCAG bind conf 39* and DNA CAG counter 14*.
CC(C)(C)c1ccc(Oc2ccc(NC(=O)C3CC=CCC3C(=O)O)cc2)cc1 (stereo unspecified) was read as NadD block 7, bovine MsrA act -4, rCAG binder 35*, MsrA inhibitor 0, rCAG bind conf 45* and DNA CAG counter 12*.
CCCN1C(=O)/C(=C/c2ccccc2OCc2ccc(C(=O)O)cc2)NC1=S was read as NadD block 8, bovine MsrA act -3, rCAG binder 39*, MsrA inhibitor 1, rCAG bind conf 34 and DNA CAG counter 8.1*.
`Cc1cc(N)n(-c2ccccc2)n1` gave NadD block -5, bovine MsrA act -11, rCAG binder 4 and MsrA inhibitor -1.
For O=C(NNC(=S)Nc1ccccc1)c1cc(-c2cccnc2)nc2ccccc12 the results were NadD block 5, bovine MsrA act -1, rCAG binder 50*, MsrA inhibitor 1, rCAG bind conf 43* and DNA CAG counter 13*.
`O=C(CNC(=O)c1ccco1)N/N=C/c1ccc(O)cc1O` gave NadD block 8, bovine MsrA act 2, rCAG binder 3 and MsrA inhibitor 3.
`Cc1ccc(-c2c(C#N)c(N)n(-c3ccccc3C)c(=O)c2C#N)cc1` gave NadD block -2, bovine MsrA act -3, rCAG binder 1 and MsrA inhibitor 4.
For O=C(O)c1c2c(nc3ccc(S(=O)(=O)N4CCC(C(=O)NC5CCCCCC5)CC4)cc13)CCCC2 the results were NadD block 7, bovine MsrA act -3, rCAG binder 36*, MsrA inhibitor 1, rCAG bind conf 41* and DNA CAG counter 13*.
